Experimental data as given in PubChem BioAssay (NCATS).
“And” between values parts separate entries of the source, which are not always exact repeats. Equal entries are not always repeated. Records with an inconclusive call do not appear. A number with no mark means an inactive call. The source made the active and inactive calls. Calls come from the whole dose curve; as a rule, active = well fitted curve in the direction sought with a large enough effect; inconclusive = small, poorly fitted or top-dose-only effect, or another doubt; inactive = no such curve, though single readings can be large; an effect the other way counts as inactive or inconclusive. Residues, ends and D or L forms follow the SMILES beside them.
Potency is the fitted concentration of half-maximal effect.

Target: Cellular tumor antigen p53 (Homo sapiens) (UniProt P04637)
Sequence (P04637 whole entry, looked up): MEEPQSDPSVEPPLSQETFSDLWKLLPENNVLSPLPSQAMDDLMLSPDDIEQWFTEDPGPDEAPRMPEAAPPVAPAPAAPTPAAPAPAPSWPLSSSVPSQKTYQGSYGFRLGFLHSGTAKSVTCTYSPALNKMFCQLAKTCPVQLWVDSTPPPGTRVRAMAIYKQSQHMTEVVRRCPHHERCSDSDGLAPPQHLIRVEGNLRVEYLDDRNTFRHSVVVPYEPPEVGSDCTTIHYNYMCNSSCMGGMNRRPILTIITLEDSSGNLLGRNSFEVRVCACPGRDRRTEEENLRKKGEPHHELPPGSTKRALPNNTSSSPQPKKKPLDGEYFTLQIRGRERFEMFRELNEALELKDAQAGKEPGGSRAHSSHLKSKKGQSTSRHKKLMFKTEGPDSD
Assay: Primary qHTS for small molecule compounds that upregulate eGFP-tagged delta133p53alpha (in N-terminal) cells. (AID 2060322); note: nearly all actives have a fitted effect of over 75% in size;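 for activation: cells pre-induced with doxycycline then dosed without doxycycline; 0% = DMSO vehicle and 100% = reference activator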
Details: NCI-H358 eGFP-delta133p53alpha fluorescence, 24 h; activation: active compounds read high
Outline: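 NCI-H358 cells pre-induced 24 h with 10 ng/ml doxycycline for eGFP-delta133p53alpha, plated dox-free and exposed 24 h at 37C to titrated compounds. Fixed, Hoechst-stained; gated GFP peak intensity by laser scanning cytometry, normalized to DMSO (0%) and 57.5 uM 5-azacytidine (100%).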
Molecule `CN1CCN(c2ncc(-c3cc(Cl)cc(Cl)c3Cl)c(N)n2)CC1` has an activation of 4.6%. In the case of `CN(C)CCN1C(=O)c2cccc3cc(N)cc(c23)C1=O`, the Potency is reported as 34.3 µM (active). Work on `Fc1ccc(Cl)cc1-c1nc(Nc2ccncc2)c2nccnc2n1` yielded an activation of 0.772%. `CCCCCN=C(N)N/N=C/c1c[nH]c2ccc(OC)cc12` gave an activation of 9.6%. For `O=[N+]([O-])c1cn2c(n1)OC[C@@H](OCc1ccc(OC(F)(F)F)cc1)C2`, the activation was 9.64%. Molecule `CN1CCN2c3ncccc3Cc3ccccc3C2C1` (stereo not given) has an activation of -22.2%. For `C=C1c2cccc(O)c2C(O)=C2C(=O)[C@@]3(O)C(O)=C(C(N)=O)C(=O)[C@@H](N(C)C)[C@@H]3[C@@H](O)[C@H]12`, the activation was 22.8%. `CCn1c(-c2nonc2N)nc2c(C#CC(C)(C)O)ncc(OC[C@H]3CCCNC3)c21` gave an activation of -17.2%. With `O=C1NC(=O)/C(=C/c2ccc3nccnc3c2)S1` the activation was 18.2%. With `Cn1c(=O)c2c(ncn2CC(O)CO)n(C)c1=O` (stereo not given) the activation was 5.02% and 16.6%. With `CCCC1OC2C[C@@H]3[C@H]4CCC5=CC(=O)C=C[C@]5(C)[C@H]4C(O)C[C@]3(C)[C@]2(C(=O)CO)O1` (stereo not given in full) the activation was 16.2%. For `COC(=O)[C@H](Cc1ccccc1)NC(=O)[C@@H](N)CC(=O)O` (H-Asp-Phe-OMe), the activation was -35.6% and -14.3%. With `CC1=C(CC(=O)O)c2cc(F)ccc2C1=Cc1ccc(S(C)=O)cc1` (stereo not given) the activation was -21.9%. With `NC(=O)Nc1sc(-c2ccc(F)cc2)cc1C(N)=O` the activation was -16.3%. `O=C(O)c1nc(=O)[nH]c(=O)[nH]1` showed an activation of 3.67%. Work on `O=c1[nH]c(=O)n([C@H]2C[C@H](O)[C@@H](CO)O2)cc1I` yielded an activation of -6.69%. For `CCCn1c(=O)c2[nH]c(C34CC5CC3C[C@@H](C5)C4)nc2n(CCC)c1=O`, the activation was 31.9%. `O=C(O)C(O)Cc1ccc(O)c(O)c1` (stereo not given) showed an activation of -12.6%. In the case of `Cc1ccc(C(C)(O)c2nc3ccccc3s2)c(C)c1` (stereo not given), the activation is reported as 5.91%. With `N#Cc1ccnc(Nc2cc(C3CCN(C4COC4)CC3)cc(N3CCC(F)(F)C3)n2)c1` the Potency was 27.2 µM (active). In the case of `COC(c1ccccc1)(c1ccccc1)[C@H](Oc1nc(C)cc(C)n1)C(=O)O`, the activation is reported as -19.8% and -2.24%. For `COc1cc(OC)c(C(=O)CCCN2CCCC2)c(OC)c1`, the activation was -15.1% and 2.07%. Molecule `COc1ccc(C=Cc2cc(OC)c(OC)c(OC)c2)cc1NC(=O)[C@H](N)CO` has an activation of 7.98%. With `CC[C@H](C=C[C@@H](C)[C@H]1CC[C@H]2[C@@H]3CC=C4C[C@@H](O)CC[C@]4(C)[C@@H]3CC[C@]12C)C(C)C` the activation was -9.05%. With `C=Cc1c(C)c2cc3nc(cc4[nH]c(cc5nc(cc1[nH]2)C(C)=C5CCC(=O)O)c(CCC(=O)OC)c4C)[C@@]1(C)C3=CC=C(C(=O)OC)[C@H]1C(=O)OC` the activation was 9.63%. Work on `CN1C(=O)c2sccc2N(C)c2nc(Nc3ccc(S(N)(=O)=O)cc3)ncc21` yielded an activation of -6.75%. In the case of `Cc1ccc(S(=O)(=O)NC(=O)NN2CC3CCCC3C2)cc1` (stereo not given), the activation is reported as 8.47% and 8.97%. With `O=C1NCCc2[nH]c(-c3ccncc3)cc21` the Potency was 7.69 µM (active). For `O=[N+]([O-])c1ccc(Nc2ccccc2-c2ccccc2)c2nonc12`, the Potency was 9.68 µM (active). With `Cc1ccc(C(=O)Nc2ccc(CN3CCN(C)CC3)c(C(F)(F)F)c2)cc1C#Cc1cnc2cccnn12` the Potency was 7.69 µM (active) and 10.7 µM (active). Work on `O=c1c(O)c(-c2ccc(O)cc2)oc2cc(O)cc(O)c12` yielded an activation of 36.9%. For `C#CCN[C@@H]1CCc2ccccc21`, the activation was -13.4% and -11.3%. In the case of `Cc1cc(Nc2cc(NC(=O)c3c(Cl)cccc3Cl)ccn2)nc(N)n1`, the Potency is reported as 34.3 µM (active). Molecule `O=C(O)c1ccc(-c2c[nH]c3ncc(-c4ccccc4)cc23)cc1C1CCCC1` has an activation of -17.5%. `CC(=O)NC(CS)C(=O)O` (stereo not given) gave an activation of 60.6%. `C[C@H](CCC(=O)O)[C@H]1CCC2C3C[C@H](O)[C@@H]4C[C@H](O)CC[C@]4(C)C3CC[C@@]21C` (stereo not given in full) showed an activation of 10.8%. Work on `O=S(=O)(O)CCSSCCS(=O)(=O)O` yielded an activation of -2.01%. `CCOc1ccccc1N=Nc1c(C)[nH]n(-c2nc(-c3ccccc3)cs2)c1=O` showed an activation of 25.3%. `Cc1ccc(O)c(C(CCN(C(C)C)C(C)C)c2ccccc2)c1` (stereo not given) gave an activation of 47.6%. With `Cc1cc2c(cc1CC(=O)c1sccc1S(=O)(=O)Nc1onc(C)c1Cl)OCO2` the activation was -10% and -11%.

System: not listed separately
Assay: BET inhibitor-based combinations targeting novel dependencies in MECOM-rearranged (r) AML: SET-2 cell line (AID 2202231); note: nearly all actives have a fitted effect of over 35% in size;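 for viability: plate controls were DMSO treated cells for no effect and wells without cells for full effect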
Details: SET-2 AML cells viability, CellTiter-Glo luminescence, 48 h; viability: active compounds read low, concentration not given here
Outline: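 AML cell lines seeded at 500 cells/well, treated with 11-point dose curves for 48 h. Viability by CellTiter-Glo luminescence, normalised to DMSO and empty wells; activity expressed as AUC and per-cell-line Z-transformed AUC.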
In the case of `CN1CCN(c2ncc(-c3cc(Cl)cc(Cl)c3Cl)c(N)n2)CC1`, the Potency is reported as 23.5 µM (active). In the case of `CN(C)CCN1C(=O)c2cccc3cc(N)cc(c23)C1=O`, the Potency is reported as 14.8 µM (active). For `Fc1ccc(Cl)cc1-c1nc(Nc2ccncc2)c2nccnc2n1`, the viability was 110%. In the case of `CCCCCN=C(N)N/N=C/c1c[nH]c2ccc(OC)cc12`, the Potency is reported as 23.5 µM (active). Work on `O=[N+]([O-])c1cn2c(n1)OC[C@@H](OCc1ccc(OC(F)(F)F)cc1)C2` yielded a viability of 111%. In the case of `CN1CCN2c3ncccc3Cc3ccccc3C2C1` (stereo not given), the viability is reported as 102%. In the case of `C=C1c2cccc(O)c2C(O)=C2C(=O)[C@@]3(O)C(O)=C(C(N)=O)C(=O)[C@@H](N(C)C)[C@@H]3[C@@H](O)[C@H]12`, the viability is reported as 86.7%. With `CCn1c(-c2nonc2N)nc2c(C#CC(C)(C)O)ncc(OC[C@H]3CCCNC3)c21` the viability was 101%. `O=C1NC(=O)/C(=C/c2ccc3nccnc3c2)S1` showed a viability of 113%. `Cn1c(=O)c2c(ncn2CC(O)CO)n(C)c1=O` (stereo not given) showed a viability of 118%. With `CCCC1OC2C[C@@H]3[C@H]4CCC5=CC(=O)C=C[C@]5(C)[C@H]4C(O)C[C@]3(C)[C@]2(C(=O)CO)O1` (stereo not given in full) the viability was 98.3%. For `COC(=O)[C@H](Cc1ccccc1)NC(=O)[C@@H](N)CC(=O)O` (H-Asp-Phe-OMe), the viability was 112%. `CC1=C(CC(=O)O)c2cc(F)ccc2C1=Cc1ccc(S(C)=O)cc1` (stereo not given) gave a viability of 104%. For `NC(=O)Nc1sc(-c2ccc(F)cc2)cc1C(N)=O`, the Potency was 5.9 µM (active). Molecule `O=C(O)c1nc(=O)[nH]c(=O)[nH]1` has a viability of 105%. In the case of `O=c1[nH]c(=O)n([C@H]2C[C@H](O)[C@@H](CO)O2)cc1I`, the Potency is reported as 3.72 µM (active). For `CCCn1c(=O)c2[nH]c(C34CC5CC3C[C@@H](C5)C4)nc2n(CCC)c1=O`, the viability was 109%. With `O=C(O)C(O)Cc1ccc(O)c(O)c1` (stereo not given) the viability was 99.8%. In the case of `Cc1ccc(C(C)(O)c2nc3ccccc3s2)c(C)c1` (stereo not given), the Potency is reported as 13.2 µM (active). With `N#Cc1ccnc(Nc2cc(C3CCN(C4COC4)CC3)cc(N3CCC(F)(F)C3)n2)c1` the Potency was 3.72 µM (active). With `COC(c1ccccc1)(c1ccccc1)[C@H](Oc1nc(C)cc(C)n1)C(=O)O` the viability was 106%. Molecule `COc1cc(OC)c(C(=O)CCCN2CCCC2)c(OC)c1` has a viability of 98%. With `COc1ccc(C=Cc2cc(OC)c(OC)c(OC)c2)cc1NC(=O)[C@H](N)CO` the Potency was 0.263 µM (active). Molecule `CC[C@H](C=C[C@@H](C)[C@H]1CC[C@H]2[C@@H]3CC=C4C[C@@H](O)CC[C@]4(C)[C@@H]3CC[C@]12C)C(C)C` has a viability of 107%. Work on `C=Cc1c(C)c2cc3nc(cc4[nH]c(cc5nc(cc1[nH]2)C(C)=C5CCC(=O)O)c(CCC(=O)OC)c4C)[C@@]1(C)C3=CC=C(C(=O)OC)[C@H]1C(=O)OC` yielded a viability of 97.6%. With `CN1C(=O)c2sccc2N(C)c2nc(Nc3ccc(S(N)(=O)=O)cc3)ncc21` the Potency was 6.61 µM (active). Work on `Cc1ccc(S(=O)(=O)NC(=O)NN2CC3CCCC3C2)cc1` (stereo not given) yielded a viability of 120%. With `O=C1NCCc2[nH]c(-c3ccncc3)cc21` the Potency was 3.72 µM (active). With `O=[N+]([O-])c1ccc(Nc2ccccc2-c2ccccc2)c2nonc12` the Potency was 20.9 µM (active). With `Cc1ccc(C(=O)Nc2ccc(CN3CCN(C)CC3)c(C(F)(F)F)c2)cc1C#Cc1cnc2cccnn12` the Potency was 7.42 µM (active). For `O=c1c(O)c(-c2ccc(O)cc2)oc2cc(O)cc(O)c12`, the viability was 105%. `C#CCN[C@@H]1CCc2ccccc21` gave a viability of 116%. In the case of `Cc1cc(Nc2cc(NC(=O)c3c(Cl)cccc3Cl)ccn2)nc(N)n1`, the Potency is reported as 3.32 µM (active). Molecule `O=C(O)c1ccc(-c2c[nH]c3ncc(-c4ccccc4)cc23)cc1C1CCCC1` has a viability of 89.8%. `CC(=O)NC(CS)C(=O)O` (stereo not given) gave a viability of 104%. For `C[C@H](CCC(=O)O)[C@H]1CCC2C3C[C@H](O)[C@@H]4C[C@H](O)CC[C@]4(C)C3CC[C@@]21C` (stereo not given in full), the viability was 119%. Molecule `O=S(=O)(O)CCSSCCS(=O)(=O)O` has a viability of 104%. `CCOc1ccccc1N=Nc1c(C)[nH]n(-c2nc(-c3ccccc3)cs2)c1=O` gave a viability of 118%. For `Cc1ccc(O)c(C(CCN(C(C)C)C(C)C)c2ccccc2)c1` (stereo not given), the viability was 117%. In the case of `Cc1cc2c(cc1CC(=O)c1sccc1S(=O)(=O)Nc1onc(C)c1Cl)OCO2`, the viability is reported as 68.3%.
